About 79,000 compounds went through this panel and 15% of them were active in at least one assay; those are over-represented in the sample as a whole. Unmarked numbers belong to inactive results. Calls of active or inactive are those of the source. Rule as the data show it: active = growth inhibition above about 70%; inactive = the rest.

10 compounds from PubChem BioAssay (NCI) can be followed below.

Experiment [1] in a line: NCI Yeast Anticancer Drug Screen. Data for the rad50 strain (AID 155).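 Also: 0% = growth of vehicle-only cultures of the same strain.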 To be noted: S. cerevisiae rad50 strain growth inhibition, active compounds read high. Summed up: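 Growth of the mutant yeast was measured after compound exposure and referenced to vehicle-treated cultures.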
Experiment [2] in a line: NCI Yeast Anticancer Drug Screen. Data for the mec2-1 strain (AID 157). To be noted: S. cerevisiae mec2-1 strain, active compounds read high. The method in brief:
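Each compound was tested on mec2-1 yeast, a strain altered in DNA damage repair or cell cycle control. Growth inhibition is reported relative to vehicle.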

Experiment [3] in a line: NCI Yeast Anticancer Drug Screen. Data for the sgs1 mgt1 strain (AID 161).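 Also: 0% = growth of cultures given vehicle only.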 To be noted: S. cerevisiae sgs1 mgt1 strain, active compounds read high. The method in brief:
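Genetically altered yeast, compound exposure, growth inhibition relative to vehicle.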

The nature of experiment [4]: NCI Yeast Anticancer Drug Screen. Data for the cln2 rad14 strain (AID 165).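 Also: 0% = growth equal to vehicle treated cultures.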 To be noted: S. cerevisiae cln2 rad14 strain, active compounds read high. Summed up:
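Test compounds were added to cln2 rad14 yeast cultures; inhibition of growth was then determined by comparison with vehicle treatment.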

The nature of experiment [5]: NCI Yeast Anticancer Drug Screen. Data for the bub3 strain (AID 167). To be noted: S. cerevisiae bub3 mutant strain, active compounds read high. The method in brief:
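Whole-cell yeast assay. The mutant strain was incubated with compounds, and growth inhibition was determined by comparison with vehicle-treated cells.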

A short description of experiment [6]: NCI Yeast Anticancer Drug Screen. Data for the mlh1 rad18 strain (AID 175). To be noted: S. cerevisiae mlh1 rad18 strain growth inhibition, active compounds read high. Summed up:
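Inhibition values reflect reduced growth of mutant yeast versus vehicle-treated controls following compound exposure; the mutations affect DNA damage repair.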

Setting [7] is: at 5.0 µM (retest, dose inferred, filed as 0.5).
Setting [8] is: at 50.0 µM (retest, dose inferred, filed as 5.0).

In the case of `CCc1cccc(C(C)(C)C)c1NC(=S)/N=C/C(C(=O)c1ccccc1)=C(\O)c1ccccc1`, the growth inhibition was -4% in experiment [1] (setting [7]); 70% (active) in experiment [1] (setting [8]); 77.2% (active) in experiment [1] (at 50.0 µM); -11% in experiment [2] (setting [7]); 66% in experiment [2] (setting [8]); 55.3% in experiment [2] (at 50.0 µM). Also, the growth inhibition is -10% in experiment [3] (setting [7]); 43% in experiment [3] (setting [8]); 68.9% in experiment [3] (at 50.0 µM); -13% in experiment [4] (setting [7]); 45% in experiment [4] (setting [8]); 48.1% in experiment [4] (at 50.0 µM). Further, the growth inhibition in experiment [5] (setting [7]) was -12%; in experiment [5] (setting [8]), 48%; in experiment [5] (at 50.0 µM), 80.3% (active); in experiment [6] (setting [7]), -4%; in experiment [6] (setting [8]), 65%; in experiment [6] (at 50.0 µM) it was 75.6% (active).

As for `Cc1cccc(N2CCN(CC(O)COc3ccc4ccccc4c3)CC2)c1` (stereo not given), the growth inhibition in experiment [1] (setting [7]) was -6%; in experiment [1] (setting [8]), -7%; in experiment [1] (at 50.0 µM), 80.7% (active); in experiment [2] (setting [7]), 13%; in experiment [2] (setting [8]), 18%; in experiment [2] (at 50.0 µM), 72.1% (active). For the same compound, the growth inhibition in experiment [3] (setting [7]) was -3%; in experiment [3] (setting [8]), 12%; in experiment [3] (at 50.0 µM), 97.7% (active); in experiment [4] (setting [7]) it was -4%; in experiment [4] (setting [8]), -6%; in experiment [4] (at 50.0 µM), 60.1%. The growth inhibition in experiment [5] (setting [7]) was -5%; in experiment [5] (setting [8]), 4%; in experiment [5] (at 50.0 µM), 41.1%; in experiment [6] (setting [7]), 26%; in experiment [6] (setting [8]), 28%; in experiment [6] (at 50.0 µM), 90% (active).

As for `COc1cc2c(c(O)c1C)C(=O)C(Cl)=CC2=O`, the growth inhibition in experiment [1] (setting [7]) was 99% (active); in experiment [1] (setting [8]), 99% (active); in experiment [1] (at 50.0 µM), 99.1% (active); in experiment [2] (setting [7]), 99% (active); in experiment [2] (setting [8]) it was 99% (active); in experiment [2] (at 50.0 µM) it was 99.2% (active). The growth inhibition was 99% (active) in experiment [3] (setting [7]); 98% (active) in experiment [3] (setting [8]); 99.3% (active) in experiment [3] (at 50.0 µM); 98% (active) in experiment [4] (setting [7]); 98% (active) in experiment [4] (setting [8]); 98.9% (active) in experiment [4] (at 50.0 µM). Moreover, the growth inhibition is 99% (active) in experiment [5] (setting [7]); 99% (active) in experiment [5] (setting [8]); 99.2% (active) in experiment [5] (at 50.0 µM); 99% (active) in experiment [6] (setting [7]); 99% (active) in experiment [6] (setting [8]); 99.2% (active) in experiment [6] (at 50.0 µM).

Regarding `NNc1c(Cl)cc(Cl)cc1Cl`, the growth inhibition in experiment [1] (setting [7]) was 44%; in experiment [1] (setting [8]), 93% (active); in experiment [1] (at 50.0 µM) it was 98.2% (active); in experiment [2] (setting [7]), -16%; in experiment [2] (setting [8]), 97% (active); in experiment [2] (at 50.0 µM) it was 98.9% (active). Besides, the growth inhibition was 12% in experiment [3] (setting [7]); 94% (active) in experiment [3] (setting [8]); 99.7% (active) in experiment [3] (at 50.0 µM); 21% in experiment [4] (setting [7]); 43% in experiment [4] (setting [8]); 97.8% (active) in experiment [4] (at 50.0 µM). In addition, the growth inhibition in experiment [5] (setting [7]) was 67%; in experiment [5] (setting [8]), 93% (active); in experiment [5] (at 50.0 µM) it was 99.2% (active); in experiment [6] (setting [7]) it was 51%; in experiment [6] (setting [8]), 97% (active); in experiment [6] (at 50.0 µM), 99.7% (active).

Turning to `COP(=O)(OC)/C(=C/c1cn(C(c2ccccc2)(c2ccccc2)c2ccccc2)cn1)NC=O`, the growth inhibition in experiment [1] (setting [7]) is 5%; in experiment [1] (setting [8]) it was 16%; in experiment [1] (at 50.0 µM), 2.1%; in experiment [2] (setting [7]), 2%; in experiment [2] (setting [8]) it was -5%; in experiment [2] (at 50.0 µM), 60.7%. The growth inhibition in experiment [3] (setting [7]) is -4%; in experiment [3] (setting [8]) it was 41%; in experiment [3] (at 50.0 µM), 79.9% (active); in experiment [4] (setting [7]), 1%; in experiment [4] (setting [8]) it was 14%; in experiment [4] (at 50.0 µM) it was 0.6%. Moreover, the growth inhibition in experiment [5] (setting [7]) was 0%; in experiment [5] (setting [8]) it was 9%; in experiment [5] (at 50.0 µM) it was -1.7%; in experiment [6] (setting [7]), -12%; in experiment [6] (setting [8]) it was 40%; in experiment [6] (at 50.0 µM), 39.2%.

`C1=CC2OC1c1cc3ccccc3cc12`: the growth inhibition in experiment [1] (setting [7]) is 13%; in experiment [1] (setting [8]), 92% (active); in experiment [1] (at 50.0 µM), 87.5% (active); in experiment [2] (setting [7]), 11%; in experiment [2] (setting [8]), 98% (active); in experiment [2] (at 50.0 µM), 96.5% (active). Besides, the growth inhibition in experiment [3] (setting [7]) was 10%; in experiment [3] (setting [8]), 98% (active); in experiment [3] (at 50.0 µM), 89.9% (active); in experiment [4] (setting [7]), 23%; in experiment [4] (setting [8]) it was 98% (active); in experiment [4] (at 50.0 µM) it was 95.6% (active). In addition, the growth inhibition in experiment [5] (setting [7]) is 6%; in experiment [5] (setting [8]), 97% (active); in experiment [5] (at 50.0 µM), 95% (active); in experiment [6] (setting [7]), 34%; in experiment [6] (setting [8]), 97% (active); in experiment [6] (at 50.0 µM) it was 95.2% (active).

For the compound `CN(/N=C\c1ccc(Cl)cc1)C(c1ccc(Cl)cc1)N(C)/N=C/c1ccc(Cl)cc1` (stereo not given), the growth inhibition was -1% in experiment [1] (setting [7]); 70% (active) in experiment [1] (setting [8]); 29% in experiment [1] (at 50.0 µM); 2% in experiment [2] (setting [7]); 84% (active) in experiment [2] (setting [8]); 9.5% in experiment [2] (at 50.0 µM). Moreover, the growth inhibition in experiment [3] (setting [7]) is -3%; in experiment [3] (setting [8]), 94% (active); in experiment [3] (at 50.0 µM), 80.2% (active); in experiment [4] (setting [7]) it was 3%; in experiment [4] (setting [8]), 67%; in experiment [4] (at 50.0 µM), 45.5%. The growth inhibition in experiment [5] (setting [7]) was -2%; in experiment [5] (setting [8]) it was 66%; in experiment [5] (at 50.0 µM), 16.6%; in experiment [6] (setting [7]), -3%; in experiment [6] (setting [8]), 85% (active); in experiment [6] (at 50.0 µM) it was 30.2%.

Turning to `CCOCCC(=O)N1c2ccccc2CC1c1c[nH]c2ccccc12` (stereo not given), the growth inhibition was -6% in experiment [1] (setting [7]); 36% in experiment [1] (setting [8]); 74.3% (active) in experiment [1] (at 50.0 µM); -9% in experiment [2] (setting [7]); 32% in experiment [2] (setting [8]); 4.65% in experiment [2] (at 50.0 µM). Further, the growth inhibition is -8% in experiment [3] (setting [7]); 59% in experiment [3] (setting [8]); 51.6% in experiment [3] (at 50.0 µM); -57% in experiment [4] (setting [7]); 36% in experiment [4] (setting [8]); 8.45% in experiment [4] (at 50.0 µM). Further, the growth inhibition is -8% in experiment [5] (setting [7]); 48% in experiment [5] (setting [8]); 0.45% in experiment [5] (at 50.0 µM); -4% in experiment [6] (setting [7]); 34% in experiment [6] (setting [8]); 67.1% in experiment [6] (at 50.0 µM).

With `Nc1nc(=O)n(C2OC(CO)C(O)C2O)cc1[N+](=O)[O-]` (stereo not given), the growth inhibition in experiment [1] (setting [7]) was -10%; in experiment [1] (setting [8]), -9%; in experiment [1] (at 50.0 µM), -5.75%; in experiment [2] (setting [7]) it was -6%; in experiment [2] (setting [8]), -15%; in experiment [2] (at 50.0 µM) it was 18.9%. Besides, the growth inhibition was -2% in experiment [3] (setting [7]); -5% in experiment [3] (setting [8]); 4.45% in experiment [3] (at 50.0 µM); -40% in experiment [4] (setting [7]); -13% in experiment [4] (setting [8]); -10.2% in experiment [4] (at 50.0 µM). Further, the growth inhibition was -7% in experiment [5] (setting [7]); 1% in experiment [5] (setting [8]); -12.7% in experiment [5] (at 50.0 µM); 1% in experiment [6] (setting [7]); -5% in experiment [6] (setting [8]); 17.9% in experiment [6] (at 50.0 µM).

As to `OC(CBr)C[n+]1cccc2cc(Cl)ccc21` (stereo not given), the growth inhibition in experiment [1] (setting [7]) is 6%; in experiment [1] (setting [8]), 5%; in experiment [1] (at 50.0 µM), -40%; in experiment [2] (setting [7]), 1%; in experiment [2] (setting [8]), 3%; in experiment [2] (at 50.0 µM), -13.4%. In addition, the growth inhibition was -1% in experiment [3] (setting [7]); 9% in experiment [3] (setting [8]); -28.6% in experiment [3] (at 50.0 µM); -1% in experiment [4] (setting [7]); -6% in experiment [4] (setting [8]); 39.8% in experiment [4] (at 50.0 µM). For the same compound, the growth inhibition in experiment [5] (setting [7]) was -1%; in experiment [5] (setting [8]), 6%; in experiment [5] (at 50.0 µM), 2.8%; in experiment [6] (setting [7]), 2%; in experiment [6] (setting [8]), -2%; in experiment [6] (at 50.0 µM) it was -5.8%.
